TRHR agonist = TRH receptor (human) agonism; hit rate 0.18% among 360,000; AID 493084; TRHR cells, calcium flux fluo-8, FDSS agonist mode; activation, % at 2 µM; in the data active = activation above about 30%; also: 0% is about no effect
Target sequence (P34981 whole entry, looked up): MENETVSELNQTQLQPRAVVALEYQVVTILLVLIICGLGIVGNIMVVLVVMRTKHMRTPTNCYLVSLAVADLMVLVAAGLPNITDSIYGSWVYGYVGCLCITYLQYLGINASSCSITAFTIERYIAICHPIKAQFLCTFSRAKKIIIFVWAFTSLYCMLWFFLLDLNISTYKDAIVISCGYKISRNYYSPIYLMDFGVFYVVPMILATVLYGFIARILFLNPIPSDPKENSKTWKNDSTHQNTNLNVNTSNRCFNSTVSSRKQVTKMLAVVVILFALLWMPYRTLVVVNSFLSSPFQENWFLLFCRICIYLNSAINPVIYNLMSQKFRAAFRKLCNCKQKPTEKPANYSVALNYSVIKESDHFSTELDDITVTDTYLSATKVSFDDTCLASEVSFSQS
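Read-out: compound-evoked intracellular calcium rise in TRHR cells, fluo-8 dye, kinetic FDSS fluorescence at 1 s/cycle following a 10-cycle baseline. Cells cultured overnight before dye loading (30 min–1.5 h, RT).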
TRPML1 inh = human mucolipin-1 channel inhibition; AID 624415; TRPML1-inducible cells, Ca2+ dye fluorescence, FDSS; hits give low values; inhibition of EC80 agonist-evoked calcium signal; activity change, negative = inhibition, % (test concentration not listed); hit rate 0.02% among 390,000; Q9GZU1; in the data active = activity change below about -50%; inconclusive = between about -30% and that limit;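 also: stimulus is agonist 54-4 at its EC80 concentration; % is scaled to controls: 0 for no effect and ±100 for the full control effect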
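Calcium fluorescence in TRPML1-DL cells induced overnight with Tet: a 110 s read after compound pin addition, then a 110 s antagonist read after challenge with 54-4 at 4 uM final (EC80).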
hERG WT inh = KCNH2 (human, wildtype) channel inhibition; U2OS, BacMam KCNH2, thallium flux FluxOr; hits give low values; Q12809; hit rate 0.37% among 340,000; activity change, % at 1.84 µM;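 active = maximum activity change below -70%; inconclusive = maximum activity change between -70% and -50%; inactive = maximum activity change above -50%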; also: % is scaled to controls: 0 for no effect and ±100 for the full control effect
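U2OS cells transduced with wild-type KCNH2 virus are loaded with FluxOr dye for 45 min, and thallium flux is measured in kinetic reads before and after stimulation buffer. Rate constants are normalized to DMSO controls.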
TRPML1 agonist = human mucolipin-1 channel agonism; Q9GZU1; TRPML1-expressing cells, Ca2+ dye fluorescence, FDSS; activation, % (no concentration beside the values); hit rate 0.12% among 410,000; AID 624414; in the data active = activation above about 50%; inconclusive = mostly about 30% to 49%; also: 0% is about no effect
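Kinetic FDSS Ca2+ read in Tet-induced TRPML1-DL cells (ABD Ca8 dye plus quencher, 45-90 min RT loading): baseline, then compound, then 110 s agonist window; EC80 agonist 54-4 at 4uM final added afterwards for a 110 s antagonist window.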
KCNH2 3.1 inh = inhibitors of human KCNH2 3.1 potassium channel isoform; U2OS KCNH2 3.1, thallium flux FluxOr; hits give low values; activity change, % (tested at about 1.8 µM); hit rate 0.95% among 340,000;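 active = maximum activity change below -70%; inconclusive = maximum activity change from -70% to -50%; inactive = maximum activity change above -50%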;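 also: thallium influx rate constant from kinetic fluorescence after stimulation buffer; % is scaled to controls: 0 for no effect and ±100 for the full control effect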
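We transduce U2OS cells with the mutant 3.1 virus, culture them overnight, load FluxOr with Red40 quencher for 45 min, then add stimulation buffer and read kinetically for 2 min to derive a normalized rate constant.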
TRHR PAM = allosteric enhancers of human TRH receptor. P34981. TRHR cells, fluo-8 calcium fluorescence, EC20 TRH enhancement. enhancement, % at 2 µM. hit rate 0.66% among 360,000. AID 493056; in the data active = enhancement above about 30%; also: 0% is about no effect
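Enhancer read-out: after compound pinning and an initial kinetic agonist-mode read, an EC20 of TRH (10 nM final) was injected and fluo-8 calcium signal (Ex 480/Em 530) followed at 1 s/cycle for 100 cycles in TRHR-expressing cells.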
* = called active by the depositor; ? = inconclusive; / = not tested or not shown. A selection: hits, their analogues and other compounds. The true share with any hit is near 1.7%.

SMILES	TRHR agonist	TRPML1 inh	hERG WT inh	TRPML1 agonist	KCNH2 3.1 inh	TRHR PAM
COc1cccc(Nc2nc(C#N)nc(NC3CCCC3)n2)c1	-3	/	/	/	/	-5
CCOC(=O)C1(CCOc2ccccc2)CCN(Cc2ccc(OC)cc2)CC1	/	3	-98*	2	-120*	/
COc1cccc(CNc2nc3c(-c4ccccc4)nnn3c3ccccc23)c1	-2	-16	/	0	/	30
Cc1noc(C)c1NC(=O)N(C)C[C@@H]1OCc2cn(nn2)CCCC(=O)N([C@H](C)CO)C[C@H]1C	/	-16	-4	0	4	/
c1ccc(CCCCN2C(Nc3ccccc3)=NC[C@@H]2Cc2ccccc2)cc1	0	1	-36	1	-104*	1
COC(=O)N/N=C\c1c(C)[nH]n(-c2ccccc2)c1=O	0	26	-7	0	0	2
COCCOC(=O)C1=C(C)NC(=O)NC1c1cccs1 (centres undefined)	0	-3	11	-1	0	10
COc1ccc(S(=O)(=O)N2CCC(c3nc4ccccc4[nH]3)CC2)cc1	0	-2	3	1	-3	39*
Cc1ccc(C)c(OCCCCN2CCNCC2)c1C	1	35	-1	-1	-88*	0
O=[N+]([O-])c1ccc(N(CC(O)CN2CCCCC2)S(=O)(=O)c2ccccc2)cc1 (centres undefined)	0	-17	-44	0	-76*	0
CCOC(=O)c1cnc(-n2nc(C)cc2C)nc1Nc1ccc2c(c1)OCO2	-1	/	/	/	/	33*
CCCN1C=CC(=C/C=C(\C#N)C(=O)OCC)C=C1	58*	/	/	/	/	6
Cc1cc(N2CCN(c3ccc([N+](=O)[O-])c4cccnc34)CC2)c2ccccc2n1	-1	-5	-108*	-2	-103*	4
CCCn1c(SCC(=O)N2c3ccccc3CC2C)n[nH]c1=O (centres undefined)	0	-9	0	0	-4	1
COCCN1C(=O)/C(=C/c2ccc(N3CCCC3)cc2C)SC1=S	53*	-15	-16	29	/	24
O=C(NCC1CCCN1S(=O)(=O)c1cccs1)c1ccc([N+](=O)[O-])cc1 (centres undefined)	0	-11	-8	0	-11	5
CC(C)C[C@H]1CN=C(N(C)C)N1CCc1cccc(F)c1	/	-17	9	0	-107*	/
COc1ccc(S(=O)(=O)N2CCC(C(=O)Nc3ccccc3)CC2)cc1OC	-1	8	/	-1	/	0
CCCCn1cnc2c(SCc3ccc([N+](=O)[O-])cc3)nc(N)nc21	/	-11	14	1	-85*	/
Cc1ccc(S(=O)(=O)N2CCN(CC(=O)N/N=C/C=C/c3ccccc3)CC2)cc1	0	13	-5	2	-75*	1
COc1ccc(CNC(=O)CN(C)Cc2ccc(SC)cc2)cc1	0	12	-9	3	-78*	5
OC(CNCC1(N2CCCCC2)CCCCC1)COc1ccc(Cl)cc1Cl (centres undefined)	0	-6	?	3	-86*	0
CCCS(=O)(=O)N1CCN(S(=O)(=O)c2ccccc2[N+](=O)[O-])CC1	0	-6	-4	0	8	2
CC[C@@H](NCCCn1cnc2c(SC)ncnc21)c1ccccc1	/	/	-5	/	12	/
CSc1ccc(CN2C(=O)C(F)(F)Oc3c(C(C)=O)cccc32)cc1	/	/	/	2	/	/
SMILES	TRHR agonist	TRPML1 inh	hERG WT inh	TRPML1 agonist	KCNH2 3.1 inh	TRHR PAM
COc1ccc(C(=O)CCN2CCN(c3ccc(OC)cc3)CC2)cc1	1	28	15	2	-71*	-7
Cc1ccc(CCNc2nc3c(S(=O)(=O)c4ccc(C)cc4)nnn3c3ccsc23)cc1	1	-9	/	0	/	42*
N#Cc1ccc(Oc2ncccn2)cc1	/	6	-1	1	1	/
CC1CCN(S(=O)(=O)c2ccc(C(=O)NC3CCS(=O)(=O)C3)cc2)CC1 (centres undefined)	0	15	-3	0	-79*	1
CN(C(=O)COc1cc(C(F)(F)F)nn1C)c1ccccc1	0	-13	/	0	-1	35*
C#CCOCCOCCOCCNc1nc(N2CCN(C(=O)[C@H]([C@@H](C)CC)n3cc([C@@H](N)CC(C)C)nn3)CC2)nc(N2CCN(C(=O)[C@H](CCCCN)n3cc([C@@H](N)CC(C)C)nn3)CC2)n1	0	-21	-5	1	46	38*
CC1CCCCN1S(=O)(=O)c1ccc(C(=O)Nc2sccc2C(N)=O)cc1 (centres undefined)	0	28	-22	-1	-96*	1
CCOC(=O)CCC(NC(=O)CCCC(=O)NC(CCC(=O)OCC)C(=O)OCC)C(=O)OCC (centres undefined)	1	-11	0	0	-8	1
O=C1C=C(c2ccc3ccccc3c2)C[C@@H](c2ccc(F)cc2)C1	0	-6	-7	0	-86*	8
Nc1nc(SCC(=O)c2c(N)n(Cc3ccccc3)c(=O)[nH]c2=O)n[nH]1	1	-8	-105*	0	-17	2
C[C@@H]1CN([C@@H](C)CO)C(=O)CCCn2nncc2CO[C@@H]1CN(C)C(=O)Nc1cccc(Oc2ccccn2)c1	/	16	1	0	-2	/
Cc1ccc([N+](=O)[O-])cc1-c1ccc(/C=C(\C#N)c2[nH]nc(N)c2C#N)o1	0	10	8	1	2	-5
N#Cc1c(Cl)cccc1Oc1ccc([S+](=O)([O-])N2CCN([S+](=O)([O-])c3c(F)cccc3F)CC2)cc1	0	/	/	/	/	2
Nc1cc(N)c2c(c1)C(=O)c1ccccc1-2	/	3	-131*	-1	-198*	/
COc1cc2cc(CNc3ccccc3)c(=O)n(CC(=O)Nc3cccc(Cl)c3C)c2cc1OC	28	-4	/	4	/	0
Cc1cccc(-n2ncc3c(NCCCN4CCCC4=O)ncnc32)c1	0	12	5	0	-1	6
Cc1cc(Cl)ccc1OC(C)C(=O)Nc1ccc([N+](=O)[O-])cn1 (centres undefined)	0	-11	-125*	2	-94*	6
CC1(C)OC(=O)C(=CNc2ncccn2)C(=O)O1	1	-10	18	1	-9	5
CCOC(=O)C(NCCc1ccccc1F)(NC(=O)CC)C(F)(F)F (centres undefined)	-4	0	-9	0	-7	34*
COc1ccc(CCNC(=O)C2CCCN(S(=O)(=O)c3ccccc3)C2)cc1 (centres undefined)	-1	5	2	0	0	-4
N=c1c(C(=O)NC2CCCCC2)cc2c(=O)n3ccccc3nc2n1CCc1ccccc1	0	14	?	1	-79*	3
Cc1ccc(S(=O)(=O)CC(C)N2CCOCC2)c(S(=O)(=O)CC(C)N2CCOCC2)c1 (centres undefined)	0	6	-224*	-1	8	4
